Nine compounds from PubChem BioAssay (NCI) can be followed below.

Among the test systems are SR leukemia; RPMI-8226 leukemia; OVCAR-8 ovarian; OVCAR-5 ovarian; OVCAR-4 ovarian; SK-OV-3 ovarian; IGROV1 ovarian; OVCAR-3 ovarian; HS 578T breast; NCI/ADR-RES ovarian; T-47D breast; BT-549 breast; SW-620 colon; MCF7 breast; HCT-116 colon; HCC-2998 colon; KM12 colon; MDA-MB-435 melanoma.
Common to all, as to assay: NCI-60 one-dose screen, 48 h (100 = growth as untreated, 0 = no growth, -100 = all killed)
Common to all, as to details: 10 µM unless noted

This is part of a sample that, as a whole, favours compounds with a hit. Of some 83,000 tested, about 20% had one in any assay.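 Single-dose data. Exposure time 48 hours. Values below 10 considered active.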 Values without a mark were called inactive. Active and inactive are the calls of the source.

With `O=C1c2cc3c(cc2-c2c1c1cc(F)c(F)cc1c(=O)n2C[C@H](O)CO)OCO3`, the growth in the assay with SR leukemia is -16.5% (active); in the assay on RPMI-8226 leukemia it was -0.801% (active); in the assay on OVCAR-8 ovarian, 4.44% (active); with OVCAR-5 ovarian, 4.09% (active); with OVCAR-4 ovarian it was 7.88% (active); in the assay with SK-OV-3 ovarian, -4.97% (active). Moreover, the growth in the assay on IGROV1 ovarian was 8.38% (active); in the assay with OVCAR-3 ovarian, -8.12% (active); in the assay with HS 578T breast, 42.1%; in the assay on NCI/ADR-RES ovarian, -17% (active); with T-47D breast it was -9.55% (active); with BT-549 breast, 0.808% (active). The growth in the assay with SW-620 colon is 11.7%; in the assay with MCF7 breast, 3.86% (active); with HCT-116 colon it was 3.5% (active); in the assay with HCC-2998 colon it was 10.7%; with KM12 colon, 5.01% (active).

Turning to `O=C(O)c1cccnc1Br`, the growth is 89.4% in the assay on SR leukemia; 112% in the assay with RPMI-8226 leukemia; 106% with OVCAR-8 ovarian; 101% with OVCAR-5 ovarian; 102% in the assay with OVCAR-4 ovarian; 94.4% in the assay on SK-OV-3 ovarian. For the same compound, the growth in the assay on IGROV1 ovarian is 98.1%; with OVCAR-3 ovarian, 104%; in the assay with HS 578T breast, 110%; in the assay on NCI/ADR-RES ovarian it was 99.3%; with T-47D breast, 85.4%; with BT-549 breast, 110%. In addition, the growth in the assay on SW-620 colon is 110%; with MCF7 breast, 96.8%; with HCT-116 colon, 98.1%; in the assay on HCC-2998 colon, 98.5%; in the assay with KM12 colon, 113%.

Turning to `O=[N+]([O-])c1cccc(-c2nc3sccn3c2-c2ccnc(NCCCNS(=O)(=O)c3ccc(Br)cc3)n2)c1`, the growth in the assay on SR leukemia is 51.8%; in the assay on RPMI-8226 leukemia, 9.86% (active); in the assay on OVCAR-8 ovarian, 28.2%; with OVCAR-5 ovarian it was 114%; in the assay on OVCAR-4 ovarian, 32.7%; in the assay with SK-OV-3 ovarian, 92.5%. For the same compound, the growth in the assay on IGROV1 ovarian was 41.6%; in the assay with OVCAR-3 ovarian it was 51.2%; in the assay with HS 578T breast it was 87.7%; in the assay with NCI/ADR-RES ovarian, 23.1%; with T-47D breast it was 1.8% (active); in the assay with MDA-MB-435 melanoma, 46.6%. In addition, the growth was 98.1% with SW-620 colon; 34% in the assay on MCF7 breast; 56.9% in the assay on HCT-116 colon; 102% with HCC-2998 colon; 40.5% with KM12 colon.

Turning to `O=C(Cc1ccccc1)c1ccc(Cl)cc1`, the growth with SR leukemia is 96.7%; in the assay on RPMI-8226 leukemia it was 160%; in the assay on OVCAR-8 ovarian, 103%; in the assay with OVCAR-5 ovarian it was 83.2%; with OVCAR-4 ovarian it was 107%; with SK-OV-3 ovarian, 107%. Also, the growth in the assay with IGROV1 ovarian is 105%; in the assay on OVCAR-3 ovarian it was 111%; in the assay with HS 578T breast, 120%; in the assay with NCI/ADR-RES ovarian it was 96.6%; in the assay with T-47D breast it was 91.1%; in the assay on BT-549 breast, 106%. Further, the growth in the assay with SW-620 colon was 99%; in the assay on MCF7 breast it was 95.6%; with HCT-116 colon it was 93.2%; in the assay with HCC-2998 colon, 99%; with KM12 colon, 101%.

Consider `Cc1cc(OCc2ccc(C(F)(F)F)cc2)c2c(c1)C(=O)C=C(NCCN1CCCC1)C2=O`, for which the growth in the assay with SR leukemia is -11.6% (active); in the assay on RPMI-8226 leukemia it was 29.9%; in the assay on OVCAR-8 ovarian, 72.3%; with OVCAR-5 ovarian, 87.9%; in the assay with OVCAR-4 ovarian, 68%; in the assay on SK-OV-3 ovarian it was 103%. Also, the growth was 74.8% with IGROV1 ovarian; 83.9% in the assay with OVCAR-3 ovarian; 85% with HS 578T breast; 81.1% in the assay on NCI/ADR-RES ovarian; 42.8% with T-47D breast; -23.5% (active) in the assay with MDA-MB-435 melanoma. Also, the growth in the assay with SW-620 colon is 74.7%; in the assay with MCF7 breast, 31%; with HCT-116 colon, 19.6%; with HCC-2998 colon it was 15.2%; with KM12 colon it was 79.1%.

For `O=C1C[C@H](Sc2nc(-c3ccc(F)cc3)cc(C(F)(F)F)n2)[C@H]2CO[C@@H]1O2`, the growth in the assay on SR leukemia was 17.9%; with RPMI-8226 leukemia, 96.9%; in the assay on OVCAR-8 ovarian, 97.4%; in the assay on OVCAR-5 ovarian it was 105%; with OVCAR-4 ovarian it was 108%; in the assay with SK-OV-3 ovarian, 108%. Also, the growth in the assay with IGROV1 ovarian is 115%; with OVCAR-3 ovarian, 91.6%; in the assay on HS 578T breast, 109%; in the assay on NCI/ADR-RES ovarian, 106%; in the assay on T-47D breast, 62.3%; with BT-549 breast it was 111%. In addition, the growth was 67.5% in the assay on SW-620 colon; 46.4% with MCF7 breast; 75.6% in the assay with HCT-116 colon; 105% in the assay with HCC-2998 colon; 101% with KM12 colon.

Turning to `Cc1ccc(N)cc1F`, the growth in the assay on SR leukemia is 121%; in the assay with RPMI-8226 leukemia, 121%; in the assay on OVCAR-8 ovarian, 96.4%; in the assay with OVCAR-5 ovarian it was 109%; in the assay with OVCAR-4 ovarian it was 113%; with SK-OV-3 ovarian, 102%. Moreover, the growth was 104% in the assay on IGROV1 ovarian; 102% in the assay with OVCAR-3 ovarian; 86.4% with HS 578T breast; 94.2% with NCI/ADR-RES ovarian; 184% with T-47D breast; 116% in the assay on BT-549 breast. The growth was 107% in the assay on SW-620 colon; 94.2% with MCF7 breast; 86.8% in the assay on HCT-116 colon; 106% with HCC-2998 colon; 99.7% in the assay on KM12 colon.

Take `COc1ccc2nc3cc(Cl)ccc3c(N3CCN(c4ccnc(N5CCN(C)CC5)n4)CC3)c2c1`: the growth was -26.9% (active) with SR leukemia; 11.2% in the assay with RPMI-8226 leukemia; 41.2% in the assay with OVCAR-8 ovarian; 81.4% in the assay with OVCAR-5 ovarian; 46.2% in the assay on OVCAR-4 ovarian; 87.2% in the assay on SK-OV-3 ovarian. For the same compound, the growth was 72.9% in the assay on IGROV1 ovarian; -39.4% (active) with OVCAR-3 ovarian; 106% in the assay on HS 578T breast; 84.9% in the assay on NCI/ADR-RES ovarian; -26.1% (active) with T-47D breast; 55.5% in the assay with BT-549 breast. Also, the growth with SW-620 colon was -55.1% (active); with MCF7 breast it was -55.8% (active); with HCT-116 colon, -62.4% (active); with HCC-2998 colon it was 8.43% (active); with KM12 colon it was 36%.

Take `N#Cc1c2c(nc3n[nH]c(N)c13)CCCC2`: the growth in the assay with SR leukemia is 93.6%; in the assay with RPMI-8226 leukemia it was 100%; in the assay on OVCAR-8 ovarian, 111%; in the assay with OVCAR-5 ovarian, 93.8%; with OVCAR-4 ovarian, 101%; in the assay with SK-OV-3 ovarian it was 116%. The growth with IGROV1 ovarian was 109%; with OVCAR-3 ovarian, 100%; with HS 578T breast it was 117%; with NCI/ADR-RES ovarian it was 105%; in the assay with T-47D breast, 98%; in the assay on BT-549 breast, 130%. For the same compound, the growth in the assay with SW-620 colon is 96%; in the assay with HCT-116 colon it was 101%; in the assay with HCC-2998 colon, 92.6%; in the assay on KM12 colon it was 111%.
